Values joined by “and” are separate entries in the source; they are usually repeats but may differ in a detail not shown here. Identical values can stand only once. Results filed as inconclusive are left out. Where a structure was tested more than once in an assay, its records may differ in their call. Active and inactive are the calls of the source. Unless noted, calls follow the shape of the dose curve; as a rule, active = well fitted curve in the direction sought with a large enough effect in the repeat runs; inconclusive = weak or mixed curves; inactive = no such curve, though single readings can be large; an effect the other way counts as inactive or inconclusive.
Assays:
[1] = qHTS assay to identify small molecule antagonists of the androgen receptor (AR) signaling pathway using the MDA cell line in the presence of 0.5 nM R1881 - cell viability counter screen (AID 1259242); also: nearly all actives have a fitted effect of over 45% in size; also: potency is read from the fitted curve at half-maximal effect
Outline: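 Live-cell protease fluorescence, CellTiter-Fluor, 30 min at 37C. Cells: MDA-kb2, 3,000/well, preincubated 5 hr. Compounds plus 0.5 nM R1881 final, 16 hr, 37C, 0% CO2.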

[2] = target: Estrogen receptor (Homo sapiens) (UniProt P03372); experiment: qHTS assay to identify small molecule antagonists of the estrogen receptor alpha (ER-alpha) signaling pathway using the BG1 cell line in the presence of 0.1 nM 17-beta-estradiol (AID 1259244); also: nearly all actives have a fitted effect of over 50% in size; also: potency is read from the fitted curve at half-maximal effect
Sequence of Estrogen receptor (Homo sapiens) (P03372 whole entry, looked up): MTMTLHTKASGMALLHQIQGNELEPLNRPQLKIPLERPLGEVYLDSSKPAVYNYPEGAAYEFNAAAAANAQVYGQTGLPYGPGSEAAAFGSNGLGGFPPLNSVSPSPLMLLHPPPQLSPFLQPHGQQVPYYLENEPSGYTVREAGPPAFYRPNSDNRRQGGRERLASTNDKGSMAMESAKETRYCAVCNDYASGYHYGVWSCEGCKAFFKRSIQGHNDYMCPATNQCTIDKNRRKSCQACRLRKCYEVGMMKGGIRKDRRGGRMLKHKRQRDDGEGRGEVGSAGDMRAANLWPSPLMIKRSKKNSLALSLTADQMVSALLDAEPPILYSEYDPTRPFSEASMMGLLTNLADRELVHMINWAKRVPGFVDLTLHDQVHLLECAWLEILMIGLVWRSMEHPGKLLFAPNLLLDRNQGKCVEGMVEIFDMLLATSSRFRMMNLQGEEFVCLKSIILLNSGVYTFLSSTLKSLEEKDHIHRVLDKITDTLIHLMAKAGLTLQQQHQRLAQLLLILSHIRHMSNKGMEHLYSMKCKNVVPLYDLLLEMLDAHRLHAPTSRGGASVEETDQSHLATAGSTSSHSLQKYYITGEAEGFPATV
Outline: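 Luminescence after ONE-Glo (30 min, room temperature) measured ERE-luciferase activity in VM7Luc4E2 cells treated 22 h with compound and 0.1 nM final 17beta-estradiol as stimulator.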

[3] = qHTS assay to identify small molecule HDAC inhibitors (AID 1259364); also: potency is read from the fitted curve at half-maximal effect;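 also: wild-type HCT-116 cells with endogenous class I/II HDAC activity; nearly all actives have a fitted effect of over 45% in size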; as to activity change, negative = inhibition: top concentration of the series differs between compounds
Outline: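 HCT-116 (wild type), 1,500 cells/well, overnight; compound 2 hr 37C 5% CO2; HDAC-Glo I/II reagent 30 min RT; luminescence readout.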

[4] = qHTS assay to identify small molecule HDAC inhibitors - cell viability counter screen (AID 1259365); also: series mostly up to about 92 µM; nearly all actives have a fitted effect of over 50% in size
Outline: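 After overnight seeding at 1,500 cells per well, wild-type HCT-116 cultures took up compounds in DMSO for 2hr at 37 C. Viable cell content came from luminescence with CellTiter-Glo.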

[5] = qHTS assay to identify small molecule agonists of the sonic hedgehog signaling (Shh) pathway - cell viability counter screen (AID 1259366); also: nearly all actives have a fitted effect of over 50% in size; also: potency is read from the fitted curve at half-maximal effect
Outline: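 Same-well cytotoxicity read. Gli1-Luc reporter 3T3 cells; compounds 24hr, 37C/5% CO2; CellTiter-Fluor fluorescence.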

[6] = qHTS assay to identify small molecule antagonists of the sonic hedgehog signaling (Shh) pathway - cell viability counter screen (AID 1259367); also: nearly all actives have a fitted effect of over 55% in size; also: potency is read from the fitted curve at half-maximal effect
Outline: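 Conditioned medium drove Shh signaling in 3T3 Gli1-Luc cells exposed to compounds at 37C and 5% CO2. Viability was determined from CellTiter-Fluor fluorescence, with reagent incubated 1 hr after 23 hr of treatment.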

[7] = qHTS assay to identify small molecule agonists of the sonic hedgehog signaling (Shh) pathway (AID 1259368; calls by dose curve; also: nearly all actives have a fitted effect of over 15% in size; also: potency is read from the fitted curve at half-maximal effect;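 as to activity change: NIH/3T3-derived 3T3Gli1-Luc cells carrying a stable Gli1-driven firefly luciferase reporter; series mostly up to about 92 µM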)
Outline: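 Read-out: firefly luciferase luminescence from a Gli1 response element reporter stably integrated in NIH/3T3-derived 3T3Gli1-Luc cells, measured 30 min at room temperature after reagent addition. Compound exposure lasted 24 hr at 37 C, 5% CO2.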

[8] = qHTS assay to identify small molecule antagonists of the sonic hedgehog signaling (Shh) pathway (AID 1259369; calls by dose curve; also: nearly all actives have a fitted effect of over 45% in size; also: potency is read from the fitted curve at half-maximal effect)
Outline: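 Luminescence readout: firefly Luc under Gli1 response element in 3T3Gli1-Luc cells (NIH/3T3 clone). Antagonist mode, stimulation by conditioned medium; compound exposure 24hr at 37 C, 5% CO2.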
% is scaled to controls: 0 for no effect and ±100 for the full control effect.

COc1ccc(-c2coc3cc(O)cc(O)c3c2=O)cc1
17.4 µM (active) and inactive: Potency [8]
inactive: Potency [2] | outcome [4] | Potency [5] | Potency [6] | Potency [7]
active: Potency [3] 21.9 µM and 17.2 µM
54.9 µM (active) and inactive: Potency [1]

CCCCCCCC/C=C\CCCCCCCC(=O)O
inactive: Potency [1] | Potency [2] | Potency [3] | outcome [4] | Potency [5] | Potency [6] | Potency [7] | Potency [8]

OCCNCCO
inactive: Potency [1] | Potency [2] | Potency [3] | outcome [4] | Potency [5] | Potency [6] | Potency [7] | Potency [8]

CCCCCCCCCCCCO
inactive and 60.4 µM (active): Potency [8]
inactive: Potency [1] | Potency [2] | Potency [3] | outcome [4] | Potency [5] | Potency [6] | Potency [7]

FC(F)(F)C(Cl)Br (stereo unspecified)
inactive: Potency [1] | Potency [2] | Potency [3] | outcome [4] | Potency [5] | Potency [6] | Potency [7] | Potency [8]

COc1cc([C@H]2Oc3cc([C@H]4Oc5cc(O)cc(O)c5C(=O)[C@@H]4O)ccc3O[C@@H]2CO)ccc1O
27.2 µM (active) and inactive: Potency [6]
24.3 µM (active) and inactive: Potency [5]
inactive: Potency [1] | Potency [2] | Potency [3] | outcome [4] | Potency [7]
active: Potency [8] 19.3 µM

CC(C)[N+](C)(CCOC(=O)C1c2ccccc2Oc2ccccc21)C(C)C
inactive: Potency [1] | Potency [2] | Potency [3] | outcome [4] | Potency [5] | Potency [6] | Potency [7] | Potency [8]

O=C(O)c1cc(=O)[nH]c(=O)[nH]1
inactive: Potency [1] | Potency [2] | Potency [3] | outcome [4] | Potency [5] | Potency [7]
inactive and 16.8 µM (active): Potency [6]
inactive and 13.3 µM (active): Potency [8]

CCO[Si](CCCNC(N)=O)(OCC)OCC
inactive: Potency [1] | Potency [2] | Potency [3] | outcome [4] | Potency [5] | Potency [6] | Potency [7] | Potency [8]

c1ccc2ncccc2c1
inactive: Potency [1] | Potency [2] | Potency [3] | outcome [4] | Potency [5] | Potency [6] | Potency [7] | Potency [8]

CC1(C)O[C@@H]2C[C@H]3[C@@H]4C[C@H](F)C5=CC(=O)C=C[C@]5(C)[C@@]4(F)[C@@H](O)C[C@]3(C)[C@]2(C(=O)CO)O1
inactive: Potency [1] | Potency [2] | Potency [3] | outcome [4] | Potency [5] | Potency [6] | Potency [7] | Potency [8]

Nc1ccc2c(c1)C(=O)c1ccccc1C2=O
inactive: Potency [1] | Potency [2] | outcome [4] | Potency [5] | Potency [6] | Potency [8]
active: Potency [3] 951 nM and 770 nM | Potency [7] 0.864 µM

O=C(O)CCCC(=O)O
inactive: Potency [1] | Potency [2] | Potency [3] | outcome [4] | Potency [5] | Potency [6] | Potency [7] | Potency [8]

Nc1cc([N+](=O)[O-])ccc1C(=O)O
inactive: Potency [1] | Potency [2] | outcome [4] | Potency [5] | Potency [6] | Potency [7] | Potency [8]
active: Potency [3] 49.5 µM and 27.3 µM

CNC[C@H](O)c1ccc(O)c(O)c1
inactive: Potency [1] | Potency [2] | Potency [3] | outcome [4] | Potency [5] | viability change, negative = cytotoxic [6] -0.782% [at 19 µM] | Potency [7] | activity change, negative = inhibition [8] -2.86% [at 19 µM]
active: Potency [8] 17.2 µM

[Na+]
inactive: Potency [1] | Potency [2] | Potency [3] | outcome [4] | Potency [5] | Potency [6] | Potency [7] | Potency [8]

CCCCCCCCCCCCCO
inactive: Potency [1] | Potency [2] | Potency [3] | outcome [4] | Potency [5] | Potency [6] | Potency [7] | Potency [8]

CCCN1C=CN(C)C1
inactive: Potency [1] | Potency [2] | Potency [3] | outcome [4] | Potency [5] | Potency [6] | Potency [7] | Potency [8]

CN(C)C
inactive: Potency [1] | Potency [2] | Potency [3] | outcome [4] | Potency [5] | Potency [6] | Potency [7] | Potency [8]

COC(=O)C(C)Oc1ccc(Oc2ncc(C(F)(F)F)cc2Cl)cc1 (stereo unspecified)
inactive and 30.6 µM (active): Potency [8]
inactive: Potency [1] | Potency [2] | Potency [3] | outcome [4] | Potency [5] | Potency [6] | Potency [7]

CC(=O)Nc1ccc2c(c1)Cc1cc(NC(C)=O)ccc1-2
inactive: Potency [1] | Potency [2] | Potency [3] | outcome [4] | Potency [5] | Potency [6] | Potency [7] | Potency [8]

C=CN1CCCC1=O
inactive: Potency [1] | Potency [2] | Potency [3] | outcome [4] | Potency [5] | Potency [6] | Potency [7] | Potency [8]

C=CCNCC=C
inactive: Potency [1] | Potency [2] | Potency [3] | outcome [4] | Potency [5] | Potency [6] | Potency [7] | Potency [8]

COC(=O)c1ccc(C)cc1
inactive: Potency [1] | Potency [2] | Potency [3] | outcome [4] | Potency [5] | Potency [6] | Potency [7] | Potency [8]

Cc1ccc([N+](=O)[O-])c(C)c1
inactive: Potency [1] | Potency [3] | outcome [4] | Potency [5] | Potency [6] | Potency [7] | Potency [8]
6.11 µM (active) and inactive: Potency [2]
